Data: PubChem BioAssay (NCI)
The panel holds about 83,000 compounds, 20% with a hit somewhere; the sample as a whole holds those more often.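 Assay: single dose, 48 h. Readout: percent growth (0 = no net growth; negative = cell death). Active: <10.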 Active and inactive are the calls of the source.

The compounds below were run on PC-3 prostate (assay: NCI-60 one-dose screen, 48 h (100 = growth as untreated, 0 = no growth, -100 = all killed)). Conditions: 10 µM unless noted.

Row | Structure (SMILES) | growth
1 | COc1ccc2c(c1)NC(=O)CN2c1nc(NC2CC2)nc2ccccc12 | 4.75% (active)
2 | Nc1c(C(=O)Nc2cccc(Cl)c2Cl)sc2nc3c(cc12)C(=O)CCC3 | 93.7% (inactive)
3 | CC(=O)Nc1ccc(S(=O)(=O)N2C(=O)CCC2C(=O)Nc2ccc(Br)cc2)cc1 (stereo not drawn) | 17% (inactive)
4 | Nc1nc(-c2cc3ccccc3o2)cc(=O)c(=O)[nH]1 | 97.7% (inactive)
5 | Cc1nn(-c2ccc(Cl)cc2)c(=O)n1CCOc1ccccc1Cl | 88.5% (inactive)
6 | Cc1cc(C(=O)CSc2nc3ccccc3c(=O)[nH]2)c(C)n1C | 83.9% (inactive)
7 | Cc1ccc(C2=NN(c3ccc(S(=O)(=O)NC(=O)NCc4ccccc4)cc3)C(c3ccc(N(C)C)cc3)C2)c(C)c1 (stereo not drawn) | 32.7% (inactive)
8 | O=C(/C=C/CN1CCOCC1)Nc1cc2c(Nc3cccc(Cl)c3F)ncnc2cc1OCCOC(F)F | 58.9% (inactive)
9 | COc1ccc(/C(=N/O)c2cc(OC)c(OC)c(OC)c2)c(OC)c1N | 19.2% (inactive)
10 | O=[N+]([O-])c1ccc(S(=O)(=O)N2CCN(c3ccnc4cc(Cl)ccc34)CC2)c([N+](=O)[O-])c1 | 95.1% (inactive)
11 | Cc1cc(N/C=c2\sc3ncnn3c2=O)no1 | 97.7% (inactive)
12 | O=C(Nc1ccc(F)c(Cl)c1)c1n[nH]c(=O)c2ccccc12 | 112% (inactive)
13 | O=C(CCCn1c(=O)c2sc3ccccc3c2n2nnc(-c3ccccc3)c12)NCCc1cnc[nH]1 | -14% (active)
14 | CC1=C(C#N)C(C)(C)C(C#N)=C(C)N1 | 84.7% (inactive)
15 | COc1cc(CCn2nnc3c(Nc4ccc(N5CCOCC5)cc4)ncnc32)cc(OC)c1 | 72.1% (inactive)
16 | COc1ccc(-c2cn[nH]c2-c2cc(OC)c3c(c2)OCO3)cc1 | 11.1% (inactive)
17 | Cc1ccc(OCCn2c(C)nn(-c3ccc(Cl)cc3)c2=O)cc1 | 92.4% (inactive)
18 | O=C(Nc1ccc(I)cc1)c1cc([N+](=O)[O-])ccc1O | 15.3% (inactive)
19 | O=C(NNC(=S)Nc1ccccc1)c1ccccn1 | 34.4% (inactive)

Row | Structure (SMILES) | growth
20 | COc1ccc(-c2cn[nH]c2-c2cc(OC)c3c(c2)OCCO3)cc1 | 28.4% (inactive)
21 | COc1cc(Cn2c(SCCC(=O)Nc3ccc(F)cc3)nc3ccccc3c2=O)cc(OC)c1OC | 75.8% (inactive)
22 | COc1cc(-c2cc(/C=C3\CCCCC3=O)[nH]n2)cc(OC)c1OC | 89.2% (inactive)
23 | Cc1ccc(S(=O)(=O)NCCCNc2nccc(-c3c(-c4ccccc4)nc4sccn34)n2)cc1 | 30.9% (inactive)
24 | O=C1C2=C(C(=O)c3c(O)ccc(O)c31)N(c1cccnc1)Cc1ccccc1O2 | -31.7% (active)
25 | COc1ccc(NC(=O)CSc2nc3ccc(Cl)cc3c(=O)n2-c2ccccc2C(F)(F)F)c(OC)c1OC | 75.1% (inactive)
26 | CC(C)C[C@H](NC(=O)[C@@H](Cc1ccccc1)n1ccc(Nc2ccccc2)cc1=O)B(O)O | 21.1% (inactive)
27 | Cc1cccc(NC(=O)c2sc3nc4c(cc3c2N)CCCC4)c1 | 26.6% (inactive)
28 | O=c1oc2c([nH]c3ccc4ccccc4c32)c2ccccc12 | 97.7% (inactive)
29 | CC1CCc2c(sc(NC(=O)CSc3nnc4ccccn34)c2C(N)=O)C1 (stereo not drawn) | 106% (inactive)
30 | CC1Cc2c(N(C)C)ncnc2N(C)c2ccc(Cl)cc21 (stereo not drawn) | 32.9% (inactive)
31 | CCC(=O)Oc1cc(/C=C/C(=O)O[C@H]2C[C@H]3CN4CCc5c([nH]c6cc(OC)ccc56)[C@@H]4C[C@@H]3[C@@H](C(=O)OC)[C@@H]2OC)ccc1OC | 65.1% (inactive)
32 | CN(C)C/C=C/C(=O)Nc1cc2c(Nc3cccc(Cl)c3F)ncnc2cc1OCCOC(F)F | 40.2% (inactive)
33 | O=C1Nc2cc(Cl)ccc2Oc2cc(Oc3ccccc3)ccc21 | 75.2% (inactive)
34 | c1cncc(CNc2ccccc2-c2nnc(Nc3ccc4c(c3)OCCO4)o2)c1 | 36.5% (inactive)
35 | COC1=CC(c2ccc[nH]2)=N/C1=C\c1[nH]c(C)c(C(=O)CCCCC(=O)Oc2ccc3c(c2)CCC2C3CC[C@]3(C)[C@@H](O)CC[C@@H]23)c1C (stereo partly drawn) | 42.9% (inactive)
36 | COc1ccc(/C=c2\sc3n(c2=O)C2C(NN=3)N(C)C(=O)N2C)cc1 (stereo not drawn) | 25.4% (inactive)
37 | Cc1sc(N=Nc2ccc(N(C)C)cc2)[n+]([O-])c1C | 95.2% (inactive)
38 | COc1cc(/C=C/C(=O)c2ccccc2O)ccc1OCCCOc1cc2c(cc1OC)C(=O)N1CCC[C@H]1C=N2 | 10.7% (inactive)
